Measurements published in PubChem BioAssay (NCI).
About 83,000 compounds went through this panel and 20% of them were active in at least one assay; those are over-represented in the sample as a whole.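 Percent growth is the endpoint: 0 to 100 indicates growth inhibition (40 means 60% inhibition), 0 means no net growth, and negative values indicate cell death.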 Values without a mark were called inactive. Calls of active or inactive are those of the source. Rule for the calls: active = growth percent below 10; inactive = the rest.

How the values were obtained:
Assay in all cases: NCI-60 one-dose screen, 48 h (100 = growth as untreated, 0 = no growth, -100 = all killed)
Conditions in all cases: 10 µM unless noted
[1] = tested on: T-47D breast
[2] = tested on: MDA-MB-435 melanoma
[3] = tested on: SW-620 colon
[4] = tested on: HCT-116 colon
[5] = tested on: HCC-2998 colon
[6] = tested on: KM12 colon
[7] = tested on: MCF7 breast
[8] = tested on: BT-549 breast

SMILES | growth [1] | growth [2] | growth [3] | growth [4] | growth [5] | growth [6] | growth [7] | growth [8]
CCOc1ccc(S(=O)(=O)c2ccc(C)cc2)c2c1no[n+]2[O-] | 56.4% | 91.4% | 100% | 80.4% | 100% | 93.6% | – | –
Cc1cc(C(c2ccccc2)c2ccccc2)ccc1NS(=O)(=O)c1ccccc1 | 85.6% | 114% | – | 82.1% | 104% | 97.7% | 88.3% | –
O=C(C[C@@]1(O)C(=O)Nc2c(Cl)ccc(Cl)c21)c1ccc(C2CC2)cc1 | 40.5% | -48% (active) | 19.4% | – | 9.4% (active) | 24.7% | 16.5% | –
Cc1nc(Nc2ccc(NC(=S)Nc3ccccc3)cc2)nc2nc(Nc3cccc(Cl)c3)[nH]c(=O)c12 | 89.1% | 108% | 98.3% | – | 114% | 106% | 89.8% | –
COC1=CC(c2ccc[nH]2)=N/C1=C\c1[nH]c(C)c(C(=O)OCCn2cc(CCC[C@@H]3Cc4cc(O)ccc4C4CC[C@]5(C)[C@@H](O)CC[C@H]5C43)nn2)c1C (some centres not stated) | 102% | 80% | 56.3% | 81.6% | 85.7% | 66.9% | 96% | –
COc1cc(NC(=O)c2cccc(-c3cc(=O)c4c(OC)c(OC)c(OC)cc4o3)c2)cc(OC)c1OC | – | 6.36% (active) | 67% | 48.6% | 74.1% | 45.8% | 34.3% | 27%
C[C@@H]1CC[C@@H]2[C@@H]1[C@H](OC(=O)c1ccc3ccccc3c1)[C@]1(C3CCCCC3)C[C@@H](OC(=O)CO)[C@@]2(C)O1 | – | 72.1% | 65.1% | 28.3% | 51.3% | – | 20.5% | 0.366% (active)
OC(c1cccc(OCc2ccccc2)c1)c1nnc(-c2ccccc2)o1 (configuration not stated) | 72.9% | 101% | 104% | – | 112% | 90.7% | 95.1% | –
NS(=O)(=O)c1cnccc1-n1ccc(=O)c(S(N)(=O)=O)c1 | 84.5% | 91.7% | 97% | 92.5% | 104% | 93.3% | 88.8% | –
CC1(C)C(=O)/C(=C\c2cccnc2)C[C@]2(C)[C@H]3CC=C4[C@@H]5C[C@@](C)(C(=O)O)CC[C@]5(C)CC[C@@]4(C)[C@]3(C)CC[C@@H]12 | – | 103% | 107% | 91.9% | 108% | 99.2% | 87.7% | 96.6%
O=C1NN(C(=O)c2ccc(O)cc2)C(c2ccccc2)=N/C1=C\c1cn(-c2ccccc2)nc1-c1ccccc1 | – | 105% | 110% | 95.7% | 104% | 98.1% | 96% | 94.7%
Cc1nc2ccccc2c(/C=C/c2ccc(Cl)cc2)c1C(=O)/C=C/c1ccc(Cl)cc1 | -15.3% (active) | -51.4% (active) | -37.4% (active) | – | -74.7% (active) | -38.4% (active) | 3.86% (active) | –
Cc1cnc(Nc2ccc(OCCN3CCCC3)cc2)nc1NCc1ccco1 | – | 84.1% | 67.5% | 40.5% | 87% | 22.7% | 50.8% | 78.2%
C=C(C)[C@@H]1CC[C@]2(CNCCO)CC[C@]3(C)[C@H](CC[C@@H]4[C@@]5(C)CCC(N)[C@@](C)(CO)[C@@H]5CC[C@]43C)[C@@H]12 (some centres not stated) | – | -75.7% (active) | -60.2% (active) | -90.2% (active) | -8.22% (active) | -2.9% (active) | -54.2% (active) | 68.6%
CCCCCCN(CCCCCC)CC(O)c1cccc2ccc(Cl)cc12 (configuration not stated) | – | 69.9% | 35.7% | 16.7% | 13.1% | 44.5% | 56.5% | 99.2%
COc1ccc(NC(=O)c2cccc(-c3cc(=O)c4c(O)c(OC)c(OC)cc4o3)c2)cc1 | – | 105% | 102% | 70.5% | 101% | 103% | 93.3% | 31%
C=C(CNCCc1ccc(O)cc1)[C@@H]1CC[C@]2(COC3CCCCO3)CC[C@]3(C)[C@H](CC[C@@H]4[C@@]5(C)CCC(N)C(C)(C)[C@@H]5CC[C@]43C)[C@@H]12 (some centres not stated) | – | -95% (active) | -77.4% (active) | -91.3% (active) | -84.7% (active) | -85.7% (active) | -79.8% (active) | -70% (active)
c1ccc2c(c1)nc(-n1ccnc1)c1nc3ccccc3n12 | – | 76.1% | 65.7% | 52.5% | 76% | 64.9% | 62.5% | 45.5%
C=C(C)[C@@H]1CC[C@]2(CN)CC[C@]3(C)[C@H](CC[C@@H]4[C@@]5(C)CCC(N)[C@@](C)(CO)[C@@H]5CC[C@]43C)[C@@H]12 (some centres not stated) | – | -86.7% (active) | -76.5% (active) | -85.5% (active) | -53.6% (active) | -72.1% (active) | -72.2% (active) | 80.4%
Oc1ccccc1-c1nc2ccccn2c1NCCN1CCOCC1 | – | 102% | 94.8% | 93.9% | 101% | 91.2% | 96.7% | 99.2%
COc1ccc(/C=C(\C#N)n2nnc3cc(F)c(F)cc32)c(OC)c1OC | – | 45.7% | 62% | 52.9% | 114% | 67.8% | 27.2% | 70.9%
CS(=O)(=O)c1ccc(-c2[nH]c3ccc(F)cc3c2/C=N/O)cc1 | – | 99.6% | 110% | 87.9% | 110% | 101% | 82.9% | 91%
